# Inconclusive results are not listed. A number with no mark means an inactive call. Calls come from the whole dose curve; as a rule, active = well fitted cell-killing curve with a large enough effect in the repeat runs; inconclusive = weak or mixed curves, or effect the other way; inactive = flat fitted curve, though single readings scatter.
# Assay: qHTS assay to identify small molecule antagonists of the constitutive androstane receptor (CAR) signaling pathway - cell viability counter screen (AID 1224837); note: nearly all actives have a fitted effect of over 45% in size
# Conditions: HepG2-CYP2B6-hCAR viability, CellTiter-Fluor, 23 h, co-treated with 50 nM CITCO; series mostly up to 92.4 µM; activity change, negative = cytotoxicity: at the top concentration
# Source text: National Center for Advancing Translational Sciences [NCATS]
# NIH Chemical Genomics Center [NCGC]
# U.S. Environmental Protection Agency [EPA]
# National Institutes of Environmental Health Sciences [NIEHS]
# National Toxicology Program [NTP]
# U.S. Food and Drug Administration [FDA]
# The constitutive androstane receptor (CAR) is a nuclear receptor which regulates multiple drug metabolizing enzymes (DMEs) and transporters. Activating CAR will generally increase the transcription and subsequent translation of CYP2B6 and CYP3A4. These two DMEs represent about 50% of the drug metabolizing potential in the body. When CAR is deactivated, the metabolizing potential in the body will decrease, subsequently increasing the toxicity in the body or lowering the therapeutic potential of a pro-drug. Recently, there have also been studies performed indicating CARs role in energy metabolism and cancer therapy. Therefore, inhibiting CARs activity could have a potential effect on diabetes and cancer. Identifying environmental toxins and compounds which modulate CAR, through the use of the Tox21 10K compound collection, will be an important step in determining the toxicity and potential therapeutic effects these factors will have on the human body. To differentiate true CAR antagonists from cytotoxic substances, the assay is multiplexed with a cell viability assay.
# Tox21 Assay Protocol Summary:
# A double-stable (hCAR and CYP2B6-2.2kb) transfected cell line, derived from human hepatoma (HepG2) cells, was utilized for the duration of the quantitative high-throughput screens. The HepG2-CYP2B6-hCAR cells were dispensed at 2500 cells/4 uL/well in 1536-well white solid bottom plates using a Multidrop Combi. After the assay plates were incubated at 37 C/5% CO2 for 4 hrs, 23 nL of compounds at 15 concentrations (from 5-48 columns) or positive control (from 1 to 4 columns) were transferred to the assay plates using a Pintool station. One uL of CITCO (final concentration = 50 nM) was added, using a Flying Reagent Dispenser, inside each well. After a 23 hr incubation period at 37 C/5% CO2, 1 uL of CellTiter-Fluor reagent was added into each well of the assay plates using a Flying Reagent Dispenser. The fluorescence intensity in the plates was then measured using a ViewLux plate reader.
# % is set by controls: 0 for no effect and ±100 for the full control effect.
row,Compound,"activity change, negative = cytotoxicity"
1,CC(CCO)CCCC(C)(C)O (stereo not given),3.5%
2,CC(C)(O)C(=O)c1ccc(OCCO)cc1,-0.359%
3,CC(=O)N[C@@H](CCC(N)=O)C(=O)O,3.29% [at 42.5 µM]
4,CC/C=C\CCCCO,3.51%
5,C=CCOc1nc(OCC=C)nc(OCC=C)n1,4.75%
6,C1CCCCCCCCCCC1,-6.25% [at 19 µM]
7,CC(C)COC(=O)C(C)C,6.16%
8,C=CCSCC1Nc2cc(Cl)c(S(N)(=O)=O)cc2S(=O)(=O)N1 (stereo not given),7.11% [at 42.5 µM]
9,CCOC(=O)Cn1c(=O)sc2cccc(Cl)c21,0.0065%
10,OCC(CO)(CO)COCC(CO)(CO)CO,-4.36%
11,N#CCc1ccccc1[N+](=O)[O-],4.73%
12,CCOC(=O)Nc1ccc2c(c1)N(C(=O)CCN1CCOCC1)c1ccccc1S2,-4.24% [at 42.5 µM]
13,O=C1C(CCS(=O)c2ccccc2)C(=O)N(c2ccccc2)N1c1ccccc1 (stereo not given),0.189% [at 42.5 µM]
14,NC(=O)c1ncn([C@@H]2O[C@H](CO)[C@@H](O)[C@H]2O)c1O,-4.59% [at 42.5 µM]
15,CCCCCN(CCCCC)C(=O)C(CCC(=O)O)NC(=O)c1ccc(Cl)c(Cl)c1 (stereo not given),8.38% [at 42.5 µM]
16,C1C2OC2C2C1C1CC2C2OC12 (stereo not given),4.82%
17,CSc1ccc(C=O)cc1,-0.461%
18,CCCCN(CCO)CCO,0.135%
19,CC(C)(C)N(CCO)CCO,0.274%
20,COc1nc(C)nc(N)n1,2.77%

row,Compound,"activity change, negative = cytotoxicity"
1,CC(=O)NC(Cc1ccccc1)C(=O)O (stereo not given),-9.8% [at 42.5 µM]
2,NCCNC(=O)c1ccc(Cl)cn1,-3.66% [at 42.5 µM]
3,CCCC=O,2.79%
4,CN1[C@@H]2CC[C@H]1CC(NC(=O)n1c(=O)[nH]c3ccccc31)C2 (stereo not given in full),4.29% [at 42.5 µM]
5,CC1CCN(CCCC(=O)c2ccc(F)cc2)CC1,0.867% [at 42.5 µM]
6,Cc1cc(C)c(NC(=O)CN(CC(=O)O)CC(=O)O)c(C)c1Br,-1.32% [at 42.5 µM]
7,O=C(O)C(O)[C@H](O)[C@@H](O)[C@H](O)[C@H](O)CO (stereo not given in full),8.37%
8,O=C1CC2(CCCC2)CC(=O)N1,3.26% [at 42.5 µM]
9,NC(=O)c1ncn([C@@H]2O[C@H](CO)[C@@H](O)[C@H]2O)c1N,-1.67% [at 42.5 µM]
10,O=C(O)c1ccccc1S,7.18% [at 42.5 µM]
11,CCCCNc1ccccc1,0.643%
12,NC(CS)C(=O)O (stereo not given),9.88% [at 42.5 µM]
13,COC(=O)[C@H]1[C@H]2C[C@@H]3c4[nH]c5cc(OC)ccc5c4CCN3C[C@H]2C[C@@H](OC(=O)COc2ccc(OC)cc2)[C@@H]1OC,1.34% [at 42.5 µM]
14,C=C(C)C1CC=C(C)C(O)C1 (stereo not given),1.94%
15,C=C(C)C(=O)NCCCN(C)C,-0.502%
16,C/C=C1\C(=O)C[C@H]2[C@@H]3CCC4=CC(=O)CC[C@]4(C)[C@H]3CC[C@]12C,-9.53% [at 42.5 µM]
17,C#CC(O)CCCCC (stereo not given),4.49%
18,Cc1c(F)cc2c(=O)c(C(=O)O)cn3c2c1CCC3C (stereo not given),-4.41% [at 42.5 µM]
19,C[C@H]1O[C@@H](n2cc(F)c(=O)[nH]c2=O)[C@H](O)[C@@H]1O,0.236% [at 42.5 µM]
20,O=[N+]([O-])c1ccc(CCO)cc1,-2.22%

# — PubChem BioAssay (Tox21)
